High-throughput results (PubChem BioAssay)
Only some compounds are listed: those with a hit (about 3.1% of all), similar ones and a draw of the others.
uPA surface inh: inhibitors of cell surface uPA generation; Potency, µM (highest dose often 38.3 µM), for inactives: at the highest dose activity change, negative = inhibition, hits mostly inhibitors; 330,000 compounds, 0.31% hits; AID 540303; cell surface uPA generation assay, qHTS; active = well fitted inhibition curve with a large enough effect; inconclusive = small, poorly fitted or top-dose-only effect; inactive = no such curve, though single readings can be large or run the other way; tested in mouse RAW 264.7 cells; also: potency is read from the fitted curve at half-maximal effect; % is scaled to controls: 0 for no effect and ±100 for the full control effect; nearly all actives have a fitted effect of over 55% in size
DRD3 antagonist: D3 dopamine receptor (human) antagonism. max response, negative = inhibition, %. 360,000 compounds, 2.5% hits. AID 652054. D3R cells, DiscoveRx beta-arrestin luminescence, antagonist mode; stronger effect = lower value; in the data active = max response below about -50%; inconclusive = no clear call, values can overlap the other calls; also: % is scaled to controls: 0 for no effect and ±100 for the full control effect
Target sequence (P35462 whole entry, looked up): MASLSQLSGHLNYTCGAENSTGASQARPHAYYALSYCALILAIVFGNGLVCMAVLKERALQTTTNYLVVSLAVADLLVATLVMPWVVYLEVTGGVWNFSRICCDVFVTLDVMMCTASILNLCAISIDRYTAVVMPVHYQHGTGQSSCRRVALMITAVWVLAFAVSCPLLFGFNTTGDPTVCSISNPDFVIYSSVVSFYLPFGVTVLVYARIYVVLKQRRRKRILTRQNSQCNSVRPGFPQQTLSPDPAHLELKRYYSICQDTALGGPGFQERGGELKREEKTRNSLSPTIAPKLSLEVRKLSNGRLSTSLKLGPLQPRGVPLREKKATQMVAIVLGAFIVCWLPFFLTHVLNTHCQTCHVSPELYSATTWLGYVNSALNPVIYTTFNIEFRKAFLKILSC
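Cells plated overnight at 1500 cells/well, then exposed to library compounds with dopamine controls for 90 minutes at 37 degrees C. DiscoveRx reagent added for 30–60 minutes at room temperature; luminescence read, quantitative HTS format.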
RGS4 inhibitor: blocks human RGS4-accelerated GTP hydrolysis; P49798; Transcreener GDP fluorescence polarization, RGS4-accelerated GTP hydrolysis; Potency, µM (titrated, usually from 114 µM), for the others: at the top dose activity change, negative = inhibition, actives largely listed as inhibitors; 390,000 compounds, 0.039% hits; active = well fitted inhibition curve with a large enough effect; inconclusive = small, poorly fitted or top-dose-only effect; inactive = no such curve, though single readings can be large or run the other way; also: potency is read from the fitted curve at half-maximal effect; % is scaled to controls: 0 for no effect and ±100 for the full control effect; nearly all actives have a fitted effect of over 75% in size
Target sequence (P49798 whole entry, looked up): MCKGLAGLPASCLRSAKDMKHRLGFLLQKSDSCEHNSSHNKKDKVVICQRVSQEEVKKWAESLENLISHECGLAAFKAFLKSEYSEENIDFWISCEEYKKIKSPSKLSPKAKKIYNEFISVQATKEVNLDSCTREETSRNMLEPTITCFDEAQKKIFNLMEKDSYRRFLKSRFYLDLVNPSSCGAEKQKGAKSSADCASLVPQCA
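MLSMR compounds (23 nl, pin-transferred) preincubated 10 min at room temperature with a 500nM (2x) first reagent, then RGS4 at 900nM (2x) plus Transcreener GDP mix added; fluorescence polarization (620/688 nm) read before and after 90 min at 30 °C.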
D3 ag: agonists of human D3 dopamine receptor; 410,000 compounds, 0.58% hits; max activation, %; D3R DiscoveRx beta-arrestin cells, luminescence, 90 min; P35462; AID 652048; in the data active = max activation above about 30%; also: 0% is about no effect
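Agonist-mode cell screen: cells plated at 1500/well and incubated overnight at 37 °C, then exposed to library compounds for 90 min at 37 °C. Detection reagent was added for 30–60 min at room temperature, and luminescence was read.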
Starred values were filed as active, the others as inactive; i = inactive; ? = inconclusive; nt = not tested or not shown; ! = not active in a repeat; [ ] = another dose, or the depositor's remark.

SMILES	uPA surface inh	DRD3 antagonist	RGS4 inhibitor	D3 ag
CC(C)(C)C(=O)CC1(O)C(=O)N(Cc2ccccc2)c2ccccc21 (configuration not stated)	nt	9.2	-10.2%	9.3
CCN(C(=O)c1ccc2c(=O)n3c(nc2c1)CCCCC3)c1cc(C)ccc1C	nt	nt	-1.0%	4.7
Cc1ccc(-c2noc(-c3ccc(NC4CCCC4)c([N+](=O)[O-])c3)n2)cc1	nt	nt	15.0%	-7.4
CCOc1ccc(OCC(=O)NCCS(=O)(=O)N2CCN(c3ccc(F)cc3)CC2)cc1	-12.4%	16.8	-12.0%	37.9*!
CCc1ccccc1NC(=O)C(=O)NCC(c1cccnc1)N1CCN(c2ccccc2F)CC1 (configuration not stated)	nt	nt	-10.2%	0.9
COc1ccc2cc3cc(C(=O)NCCCN4CCC(C)CC4)oc3nc2c1	?	-58.4*	12.9%	-14.6
O=c1cc(CN2CCN(Cc3ccc(F)cc3)C(CCO)C2)[nH]c2ccccc12 (configuration not stated)	-2.6%	-58.3*	-31.6%	-24.0
CCc1ccc(-n2c(=O)c3ccc(C(=O)NCCc4ccccc4)cc3n(Cc3ccccc3C#N)c2=O)cc1	nt	nt	-44.3%	4.8
Cc1ccc(CC(=O)NC2CCN(Cc3ccccc3)CC2)cc1	6.6%	-55.1*	16.5%	-9.6
Cc1cc(C)c2ccc(C(=O)O)nc2c1O	3.7%	-62.8*	1.4%[56.9 µM]	-6.5
COCCn1c(=O)[nH]c2cc(C(=O)NCCN3CCN(c4ccccc4F)CC3)ccc2c1=O	-2.3%	-56.5*	15.3%	12.9
CC(=O)C1=C(O)C(=O)N(Cc2cccnc2)C1c1ccc(Cl)cc1 (configuration not stated)	10.6%	-50.3*	5.7%	34.5*
COc1cccc2c1OCC(CN1CCN(Cc3ccccc3)C(CCO)C1)=C2 (configuration not stated)	8.5%	-93.6*	27.9%	-20.3
COc1ccc(CNC(=O)[C@H](C)N2C(=O)N3CCc4c([nH]c5ccc(OC)cc45)[C@@]3(C)C2=O)cc1	2.2%	0.0	10.7%	-0.7
COc1ccc(OCCN2CCC(C(=O)NC(c3ccc(Cl)cc3)c3ncccc3C)CC2)cc1 (configuration not stated)	nt	-72.7*	nt	-18.6
O=C(NCCN1CCCCC1)c1ccc(I)cc1	nt	nt	i	nt
N#Cc1ccc(-c2ccco2)nc1SCc1ccccc1	-3.5%	2.7	-33.9%	-3.0
Cc1nn(CCCC(=O)Nc2cccc(C(F)(F)F)c2)c(=O)c2nn(-c3ccccc3)c(C)c12	nt	nt	-2.8%	-17.5
CN(C)c1ccc(CNC(=O)c2ccc3nc(CCc4ccccc4)oc3c2)cc1	nt	nt	-7.9%	47.6*
Cc1nc2ccn(Cc3ccccc3)c(=O)c2cc1C(=O)N1CCN(c2ccccc2F)CC1	nt	nt	3.4%	9.5
COc1ccc(C2N=C(Nc3nc4ccccc4o3)NC3=C2C(=O)CC(C)(C)C3)cc1 (configuration not stated)	nt	nt	12.0%	nt
COc1ccccc1CNC(=O)CC(c1ccc(F)cc1)N1Cc2ccccc2C1=O (configuration not stated)	nt	nt	1.8%	-21.2
O=C(O)CCc1ccc(-c2ccc(Cl)cc2)n1-c1cccc(C(F)(F)F)c1	nt	nt	-24.6%	-2.6
CC(C)CCNC(=O)CN1C(=O)c2cccnc2Oc2ccccc21	nt	nt	-4.2%	8.2
Cc1ccc(CNC(=O)Cc2c(C)c3c(cc(C)c4c(C)coc43)oc2=O)cc1	nt	nt	-37.7%	-6.5
SMILES	uPA surface inh	DRD3 antagonist	RGS4 inhibitor	D3 ag
Cn1ccc2c(-c3ccccc3F)cc3c(c21)C1CCC3C1 (configuration not stated)	nt	-54.3*	nt	-4.8
Cn1c(=NC(=O)CS(=O)(=O)c2ccccc2)sc2cc(F)ccc21	nt	-4.1	nt	-3.8
COc1cc(-c2nc(Cn3nnc(C(=O)Nc4cccc(Cl)c4)c3C)c(C)o2)cc(OC)c1OC	nt	nt	-3.4%	-10.0
CN1CC(=O)N2C(c3cccc([N+](=O)[O-])c3)c3[nH]c4ccccc4c3C[C@H]2C1=O (some centres not stated)	0.398µM*	-19.7	12.3%	-4.2
O=C(NCCN1CCC(n2c(=O)[nH]c3ccccc32)CC1)c1ccccc1	nt	-113.2*	nt	-12.7
O=C(COc1ccccc1)NCC(c1cccs1)S(=O)(=O)c1ccc(Cl)cc1 (configuration not stated)	nt	nt	-21.2%	2.3
CN(C)c1ccc(Cc2cc3c(O)ccc(O)c3cc(Cc3ccc(N(C)C)cc3)c2=O)cc1	2.8%	-51.1*	?	-1.8
O=C(c1ccccc1)c1cc(Cl)ccc1N1C(=O)C=CC1=O	-9.9%	-92.3*	?	-27.9
c1ccc(N2CCN(Cc3ccc4c(c3)OCO4)CC2)nc1	11.2%	?	2.9%	47.3*
CC(=O)NC(c1cccs1)c1cc(F)c2cccnc2c1O (configuration not stated)	5.01µM*	nt	-19.3%	nt
Oc1ccc(C[C@H]2CNCCN2CCCCC2CCCCC2)cc1	?	-20.5	-0.6%	-9.0
O=C(c1ccc(CN2CCc3ccccc3C2)cc1)N1CCN(c2ccccc2)CC1	-1.2%	-62.3*	4.6%	0.5
CN(C)C1CN(Cc2cn(Cc3cccc(C(F)(F)F)c3)nn2)S(=O)(=O)C1 (configuration not stated)	nt	12.8	nt	-5.3
Oc1ccc(C[C@H]2CN([C@@H](Cc3ccc(O)cc3)CN3CCC[C@@H]3CN3C(=S)NC[C@@H]3Cc3ccccc3)C(=S)N2CCc2ccccc2)cc1	nt	-52.5*	nt	-18.6
Cc1cccc(C)c1-n1nnnc1C(c1cc2ccccc2o1)N1CCN(C/C=C/c2ccccc2)CC1 (configuration not stated)	nt	-74.5*	nt	-18.3
Cc1sc(NC(=O)/C=C/c2ccco2)c(C(=O)OC(C)C)c1C	-4.9%	5.3	-26.7%	31.8*
CCc1ccc(NC(=O)Cn2c(=O)n(Cc3nc(C)no3)c(=O)c3cc4c(cc32)OCO4)cc1	nt	nt	7.9%	-9.5
Clc1cccc2c3c([nH]c12)CCNC3	3.1%	-60.1*	-11.2%	-44.1
S=C1NC[C@H](Cc2ccccc2)N1CC1CCN(CCCCc2ccccc2)CC1	-19.7%	-92.6*	11.5%	-41.5
Cc1cc(Sc2ncnc(N)c2[N+](=O)[O-])ncn1	nt	-70.9*	-25.6%	-26.8
Cc1ccc(C(=O)c2c3ccc(C(F)(F)F)cc3[n+]([O-])n2CCCN)cc1	-14.5%	24.7	-0.5%	-23.0
CC1=C(C(=O)Nc2ccc(C)c(C)c2)C2(CCCCCC2)OC1=O	nt	nt	-2.4%	-20.0
CC1CCN(c2nc3ccc(C(=O)NCCCN4CCCCC4C)cc3s2)CC1 (configuration not stated)	11.2µM*	-19.9	4.2%	-4.5
Cc1ccc(-c2noc(-c3ccccc3NC(=O)C3CC(=O)N(c4cccc(C)c4)C3)n2)cc1 (configuration not stated)	nt	nt	22.7%	-8.6
CCCCNc1c(-c2ccc(OC)c(SC(C)CC)c2)nc2ccc(C)cn12 (configuration not stated)	?	-13.9	8.6%	12.8
SMILES	uPA surface inh	DRD3 antagonist	RGS4 inhibitor	D3 ag
O=C(O)c1cc(O)ccc1N=Nc1ccccc1	-10.5%	-20.5	-4.6%	-3.1
COc1ccc(CN=Cc2[nH]c3ccc(Br)c(Cl)c3c2O)cc1	nt	-73.9*	-24.1%	3.6
COc1cccc2c1[C@@H]1CN(CCCCn3c(=O)[nH]c4c(sc5ncc(-c6ccccc6)nc54)c3=O)C[C@@H]1CO2	-17.6%	-98.6*	?	-16.4
O=C(Oc1ccccc1)c1ccc(COC(=O)c2cnccn2)cc1	2.7%	-106.4*	13.1%	-2.0
COc1ccccc1N1CCN(Cc2nc(N)nc(Nc3ccccc3)n2)CC1	0.2%	-71.1*	23.0%	-9.5
COc1cc(/C=C(\C#N)C(=O)NCC2CCCO2)ccc1OC(=O)c1ccco1 (configuration not stated)	-2.4%	-52.7*	-49.8%	-9.8
